Screen size: about 420,000 compounds; about 50,000 (12%) were called active. Roughly 26% stayed inconclusive and do not appear here. Calls come from the whole dose curve; as a rule, active = well fitted inhibition curve with a large enough effect; inconclusive = small, poorly fitted or top-dose-only effect; inactive = flat fitted curve, though single readings scatter. Shown is part of a subset that was picked to be rich in actives. Where a SMILES comes first, the peptide text is derived from it. [ ]: non-standard residue; d: D form. The star is where a group is joined. ξ: configuration not given here. Cbz = O=C(OCc1ccccc1)*; ξL = CC(C)CC(N)C(=O)O; ξP = O=C(O)C1CCCN1
% is set by controls: 0 for no effect and ±100 for the full control effect; potency is the fitted concentration of half-maximal effect.

The assay can be described thus: qHTS for Inhibitors of human tyrosyl-DNA phosphodiesterase 1 (TDP1): qHTS in cells in presence of CPT. Note: nearly all actives have a fitted effect of over 55% in size. The settings on record: chicken DT40 Tdp1-/-;hTDP1 cells + 20 nM CPT, ATP luminescence, 48 h; series mostly up to 46.2 µM; activity change, negative = growth inhibition: at the top concentration. The method in brief:
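Cell growth measured by CellTiter-Glo luminescence after a minimum 48 h, 37 C compound exposure with 20 nM CPT in Tdp1-knockout DT40 cells stably expressing hTDP1, seeded 400/well; qHTS titration format.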
(qHTS replaces the single test concentration by a dilution series.)
With `Cc1ccc(C2(C)NC(=O)N(CC(=O)N3CC(=O)Nc4ccccc43)C2=O)cc1` (configuration not stated), the “activity change, negative = growth inhibition” value is -18.6% (inactive). On the same count and under the same terms, in the case of `COCCNC(=O)C(c1ccc(O)cc1)N(C(=O)CCC(=O)Nc1nccs1)c1ccc(C)cc1` (configuration not stated) it was 1.09% (inactive); in that of `CCN(CC)C(=O)COc1coc(CN2CCN(Cc3ccccc3)CC2)cc1=O`, -2.36% (inactive); in that of `O=S(=O)(Nc1ncnc2sccc12)c1cccc(F)c1`, -0.046% (inactive). For `COc1cccc(C(=O)Nc2ccc(N3CCN(C(=O)c4ccco4)CC3)cc2)c1`, the Potency is 14.6 µM (active). For `CCN(C(=O)CSc1ncnc2c1cnn2-c1ccccc1)C1CCS(=O)(=O)C1` (configuration not stated), the “activity change, negative = growth inhibition” value is -4.58% (inactive). On to `COc1cccc(NC(=O)C2C(c3ccccc3)C2(Cl)Cl)c1` (configuration not stated), for which the Potency was 29.1 µM (active). Turning to `COc1ccccc1-n1ccnc1SCC(=O)NC(C)(C)C`, the “activity change, negative = growth inhibition” value was -8.23% (inactive). On to `O=C(COc1ccccc1F)OCc1cc(=O)n2nc(C3CCCCC3)sc2n1`, for which the “activity change, negative = growth inhibition” value is -2.79% (inactive). On the same count and under the same terms, in the case of `COc1ccc(S(=O)(=O)N2CCCCCC2)cc1C(=O)N(C)Cc1cccc(OC)c1OC` it was -28.8% (inactive). On to `CC1CC(C)CN(CCCNC(=O)c2csc3c2CCCCC3)C1` (configuration not stated), for which the “activity change, negative = growth inhibition” value is -30% (inactive). With `COc1ccc(-c2cc(C(=O)N(C)Cc3ccc(OC)c(OC)c3OC)c3ccccc3n2)cc1OC`, the Potency is 16.4 µM (active).

As for `CSc1nnc(NC(=O)c2nc(S(=O)(=O)Cc3ccc(C)cc3)ncc2Cl)s1`, the Potency was 6.51 µM (active). Consider `CS(=O)(=O)Nc1cccc(C2=NN(C(=O)c3cccc(F)c3)C(c3cccs3)C2)c1` (configuration not stated), for which the Potency was 23.1 µM (active). As to `CC(=O)Nc1ccc(S(=O)(=O)N2CCSCC2)cc1`, the “activity change, negative = growth inhibition” value is -3.56% (inactive). The same measure, in the same setting: in the case of `N#C/C(=C(/O)COc1cccc2ccccc12)c1nc2ccccc2[nH]1` it was -5.59% (inactive); in that of `COC(=O)Cc1nc2c(N)nc(N)nc2[nH]c1=O`, 1.28% (inactive).

Take `CC(=O)c1nn(-c2ccc(OC(F)(F)F)cc2)nc1Nc1ccccc1`: the “activity change, negative = growth inhibition” value was -15.7% (inactive). For the compound `Cc1ccc2nc(/C(C#N)=C\c3ccc(OC(=O)c4cccs4)cc3)[nH]c2c1`, the Potency was 14.6 µM (active).

Consider `O=c1[nH]c2ccc(S(=O)(=O)N3CCCC3)cc2[nH]1`, for which the “activity change, negative = growth inhibition” value is -16.4% (inactive). On the same count and under the same terms, in the case of `CN(CC(=O)Nc1cccc(F)c1)C(=O)C1CSC2(C)CCC(=O)N12` (configuration not stated) it was 5.41% (inactive); in that of `COc1ccccc1OCCNC(=O)c1cc([N+](=O)[O-])cc([N+](=O)[O-])c1`, 2.49% (inactive); in that of `COc1cccc(C(=O)NNC(=O)/C=C/c2ccccc2)c1`, -5.33% (inactive). Regarding `O=S(=O)(c1ccc(Br)cc1)n1ccc2ccccc21`, the Potency was 13 µM (active). `COc1ccc(OCCCn2c(C3CC(=O)N(c4ccc(F)cc4)C3)nc3ccccc32)cc1` (configuration not stated): the Potency was 18.4 µM (active).

`CC1CCc2sc(C(=O)NCC(c3ccco3)N3CCCCC3)cc2C1` (configuration not stated): the Potency is 16.4 µM (active).

For `Cc1cccc2cc3c(N)c(C(=O)N4CCCc5ccccc54)sc3nc12`, the Potency is 4.11 µM (active). In the case of `Cc1c(C(=O)N/N=C/c2ccccc2)[nH]c2c([N+](=O)[O-])cccc12`, the Potency was 0.651 µM (active).

Consider `Cc1c(C(=O)OCC(=O)N2CCCC2=O)oc2ccccc12`, for which the “activity change, negative = growth inhibition” value was 14.4% (inactive). In the case of `COc1ccccc1NC(=O)[C@H](COCc1ccccc1)NC(=O)OC(C)(C)C`, the Potency was 23.1 µM (active). Regarding `CC(C)(CCl)C(=O)Nc1ccc(Sc2ccc(F)cc2)cc1`, the Potency was 5.8 µM (active). With `CNC(=O)c1sc(NCc2ccccc2OC)nc1C`, the “activity change, negative = growth inhibition” value is 4.75% (inactive). Same read-out and setting: in the case of `O=S(=O)(NCc1ccccc1)c1ccc(S(=O)(=O)N2CCCC2)cc1` it was -21.9% (inactive); in that of `S=C(NC1CCCCC1)NN1CCOCC1`, -5.84% (inactive). Consider `CC(C)c1cc(C(=O)N/N=C/c2ccoc2)c(O)c(C(C)C)c1`, for which the “activity change, negative = growth inhibition” value is 11.1% (inactive). The same measure, in the same setting: then `CC(C)CC(NC(=O)C1CCCN1C(=O)[C@@H](C)NC(=O)OCc1ccccc1)C(=O)NCC(N)=O` (some centres not stated) (Cbz-[dA][ξP][ξL]G-NH2), with 11.9% (inactive). Regarding `COc1cccc(/C=C/C(=O)Nc2ccc3c(c2)OCCO3)c1`, the “activity change, negative = growth inhibition” value was -16.5% (inactive). On the same count and under the same terms, then `CCCCN1C(=O)C(CC(=O)NCc2cccs2)CC(C(=O)N2CCOCC2)=C1C` (configuration not stated), with 5.59% (inactive); and `Cc1cc(NC(C)C)n2c(nc3ccccc32)c1C#N`, with 2.8% (inactive). In the case of `Cc1cccc(-c2cnc(C(O)c3ccc4ccccc4c3)[nH]2)c1` (configuration not stated), the Potency was 20.6 µM (active). Still for that read-out and setting: then `Cc1ccc2nc(-c3ccncc3)cc(C(=O)Nc3ccncc3)c2c1`, with 13 µM (active).

In the case of `CN(C)c1ccc(/C=C/C(=O)c2ccc(C(C)(C)C)cc2)cc1[N+](=O)[O-]`, the Potency was 23.1 µM (active). As to `CC1(C)C(C=C(Cl)Cl)C1C(=O)NC(O)C(=O)c1ccccc1` (configuration not stated), the “activity change, negative = growth inhibition” value was 2.14% (inactive). On the same count and under the same terms, in the case of `COc1cc(NC(=O)CN2CCN(S(=O)(=O)c3ccc(Br)cc3)CC2)cc(OC)c1` it was -4.27% (inactive); in that of `CC(C(=O)Nc1ccc(F)c(F)c1F)N1CCCCCC1` (configuration not stated), -23.8% (inactive). The same measure, in the same setting: in the case of `O=C(COC(=O)c1ccccc1)Nc1ccccc1Sc1ccccc1` it was -2.56% (inactive). On to `Cc1ccc(CN2CC(C(=O)NNC(=O)Cn3ccc(C(F)(F)F)n3)CC2=O)cc1` (configuration not stated), for which the “activity change, negative = growth inhibition” value is 3.76% (inactive). For `O=C(NCc1ccc2c(c1)OCO2)c1sccc1Br`, the “activity change, negative = growth inhibition” value is 13% (inactive). On the same count and under the same terms, then `CC1CCN(C(=O)COC(=O)CCC(=O)c2cccs2)CC1`, with -0.232% (inactive); and `Cc1c(S(=O)(=O)NCc2ccccc2)c(=O)n(C)c(=O)n1C`, with 15.1% (inactive); and `CCN(CC)c1ccc(NC(=O)CN2CCN(c3ccccn3)CC2)cc1`, with -21.9% (inactive). On the same count and under the same terms, in the case of `CCN(CC)C(=O)CSc1nc2ccccc2o1` it was 1.95% (inactive); in that of `O=C(Nc1ccccc1F)c1ccc(Cn2cc(Br)cn2)cc1`, -29.2% (inactive). In the case of `Cc1ccccc1CN1CCNC(=O)C1CC(=O)NCCC1=CCCCC1` (configuration not stated), the “activity change, negative = growth inhibition” value was 13% (inactive). `O=C(Oc1ccc(Br)cc1C(=S)N1CCOCC1)c1cccc([N+](=O)[O-])c1`: the “activity change, negative = growth inhibition” value is -14.6% (inactive).

`Cc1ccc2oc(=O)c3cnn(CC(=O)N4CCN(c5cccc(Cl)c5)CC4)c3c2c1`: the “activity change, negative = growth inhibition” value was -20.3% (inactive). On the same count and under the same terms, then `Cc1c(Cl)cccc1NC(=O)[C@@]1(CC(=O)O)CC(/C=C/c2ccccc2)=NO1`, with 3.33% (inactive). On the same count and under the same terms, in the case of `Cc1ccc(CNC(=O)CSC2=Nc3ccccc3C3=NC(C)C(=O)N23)cc1` (configuration not stated) it was -26.7% (inactive). Regarding `CCN1C(=O)N[C@@H](c2ccccc2)C(C(=O)OC)=C1C`, the “activity change, negative = growth inhibition” value is -10.8% (inactive). Same read-out and setting: then `CCc1nc2c(cnn2-c2ccc(C)cc2)c(=O)n1-c1ccc(C)cc1`, with -22.7% (inactive); and `Cc1ccc(S(=O)(=O)Nc2nc(C)cc(N/N=C/c3ccc(O)cc3)n2)cc1`, with -0.757% (inactive). On the same count and under the same terms, in the case of `CCN(C(=O)Cn1cnc2sc(C)c(S(=O)(=O)N3CCN(c4ncccn4)CC3)c2c1=O)c1ccccc1F` it was -17.6% (inactive). Turning to `O=C(CCNC(=O)c1ccc([N+](=O)[O-])cc1)NC1CCCCC1`, the “activity change, negative = growth inhibition” value was -24.5% (inactive). On to `CCOC(=O)c1cccc(NC(=O)c2cc(CN3CCCC3)on2)c1`, for which the “activity change, negative = growth inhibition” value was -20.3% (inactive). In the case of `COc1ccc(S(=O)(=O)NCC(=O)NCc2cc(=O)n(C)c(=O)n2C)cc1F`, the “activity change, negative = growth inhibition” value is 2.06% (inactive). On the same count and under the same terms, then `COC(=O)/C(=C\Nc1ccccc1)NC(=O)c1ccc(Cl)cc1Cl`, with -12.4% (inactive).

For `Cc1cccc(C)c1NC1=NC(=S)N(c2ccc(N(C)C)cc2)C1(C)C`, the “activity change, negative = growth inhibition” value was -23.1% (inactive). Turning to `COc1ccccc1OCCCn1c(-c2ccc(Cl)cc2)nc2ccccc2c1=O`, the “activity change, negative = growth inhibition” value was -1.91% (inactive).

As for `CCOCCCN1C(=O)CN(C2CCCCC2)C(=O)C1c1ccc(OCC)c(OC)c1` (configuration not stated), the “activity change, negative = growth inhibition” value is -15.8% (inactive). As to `COCC(C)NS(=O)(=O)c1ccc(N2CCCCS2(=O)=O)cc1` (configuration not stated), the “activity change, negative = growth inhibition” value is -29.7% (inactive). Take `Cc1onc(NC(=O)c2ccc([N+](=O)[O-])o2)c1Br`: the “activity change, negative = growth inhibition” value is -19.5% (inactive).

In the case of `N#Cc1cccc(-c2nc3cnc(N4CCNCC4)nc3n(C3CC3)c2=O)c1`, the Potency was 5.17 µM (active).

The values above are taken from PubChem BioAssay AID686979 (National Center for Advancing Translational Sciences (NCATS), 2013).
